Values joined by “and” are separate entries in the source; they are usually repeats but may differ in a detail not shown here. Identical values can stand only once. The campaign covered roughly 5,500 compounds. About 2,000 (36%) were called active. Roughly 18% stayed inconclusive and do not appear here. Rule as the data show it: active = normalized growth mostly below about 0.91 (no sharp cut-off); inconclusive = no clear call, values can overlap the other calls; inactive = mostly above about 0.92. The list shows a part of the results.
Experiment: chemical genetic growth profiling, strain panel (AID 1159580);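 also: tested at 20 µM; growth read once vehicle control cultures reached saturation at 30 °C; 1 = growth at the plate median or of vehicle wells; lower values mean less growth of the strain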
Conditions: S. cerevisiae deletion strains, growth OD

Measured: normalized growth

Oc1c(Cl)cc(Cl)c2cccnc12
active: locus YAL013W, strain DEP1, stronger effect = lower value 0.0554 | locus YAL021C, strain ccr4, stronger effect = lower value 0.0642 | locus YAL026C, strain drs2, stronger effect = lower value 0.0607 | locus YAL030W, strain snc1, stronger effect = lower value 0.0606 | locus YBL061C, strain skt5, stronger effect = lower value 0.0718 | locus YBR009C, strain hhf1, stronger effect = lower value 0.0665 | locus YBR021W, strain FUR4, stronger effect = lower value 0.0914 | locus YBR023C, strain chs3, stronger effect = lower value 0.0713 | locus YBR171W, strain sec66, stronger effect = lower value 0.083 | locus YBR229C, strain ROT2, stronger effect = lower value 0.0477 | locus YBR231C, strain swc5, stronger effect = lower value 0.0819 | locus YBR279W, strain paf1, stronger effect = lower value 0.064 | locus YCL011C, strain gbp2, stronger effect = lower value 0.0637 | locus YCL016C, strain dcc1, stronger effect = lower value 0.0656 | locus YCL029C, strain bik1, stronger effect = lower value 0.0628 | locus YCL061C, strain MRC1, stronger effect = lower value 0.0645 | locus YCL069W, strain vba3, stronger effect = lower value 0.0656 | locus YCR088W, strain abp1, stronger effect = lower value 0.0623 | locus YDL005C, strain med2, stronger effect = lower value 0.0757 | locus YDL035C, strain GPR1, stronger effect = lower value 0.0525 | locus YDL040C, strain nat1, stronger effect = lower value 0.0611 | locus YDL074C, strain BRE1, stronger effect = lower value 0.0827 | locus YDL101C, strain DUN1, stronger effect = lower value 0.0602 | locus YDL134C, strain PPH21, stronger effect = lower value 0.0491 | locus YDL185W, strain tfp1, stronger effect = lower value 0.0641 | locus YDL192W, strain arf1, stronger effect = lower value 0.0659 | locus YDR001C, strain nth1, stronger effect = lower value 0.0589 | locus YDR069C, strain doa4, stronger effect = lower value 0.0663 | locus YDR101C, strain arx1, stronger effect = lower value 0.0587 | locus YDR137W, strain rgp1, stronger effect = lower value 0.113 | locus YDR150W, strain NUM1, stronger effect = lower value 0.0572 | locus YDR159W, strain sac3, stronger effect = lower value 0.0885 | locus YDR162C, strain NBP2, stronger effect = lower value 0.0476 | locus YDR195W, strain ref2 0.117 | locus YDR297W, strain sur2, stronger effect = lower value 0.067 | locus YDR318W, strain mcm21, stronger effect = lower value 0.0673 | locus YDR334W, strain swr1, stronger effect = lower value 0.0629 | locus YDR335W, strain msn5, stronger effect = lower value 0.0654 | locus YDR388W, stronger effect = lower value 0.0609 | locus YDR392W, strain spt3, stronger effect = lower value 0.0726 | locus YDR502C, strain sam2, stronger effect = lower value 0.0656 | locus YEL003W, strain gim4, stronger effect = lower value 0.0637 | locus YEL037C, strain rad23, stronger effect = lower value 0.0639 | locus YEL061C, strain CIN8 (second series), stronger effect = lower value 0.0636 | locus YEL061C, strain CIN8, stronger effect = lower value 0.0482 | locus YER015W, strain faa2, stronger effect = lower value 0.0692 | locus YER016W, strain bim1, stronger effect = lower value 0.0695 | locus YER110C, stronger effect = lower value 0.08 | locus YER111C, strain swi4, stronger effect = lower value 0.0742 | locus YER155C, strain BEM2 (second series), stronger effect = lower value 0.0894 | locus YER155C, strain BEM2, stronger effect = lower value 0.0642 | locus YER167W, strain BCK2, stronger effect = lower value 0.0516 | locus YFR010W, strain ubp6, stronger effect = lower value 0.0659 | locus YGL078C, strain dbp3, stronger effect = lower value 0.0639 | locus YGL086W, strain mad1, stronger effect = lower value 0.0594 | locus YGL167C, strain pmr1, stronger effect = lower value 0.0827 | locus YGL173C, strain kem1, stronger effect = lower value 0.076 | locus YGL227W, strain vid30, stronger effect = lower value 0.0665 | locus YGL240W, strain doc1, stronger effect = lower value 0.0841 | locus YGL248W, strain PDE1, stronger effect = lower value 0.0454 | locus YGL253W, strain hxk2, stronger effect = lower value 0.0551 | locus YGR078C, strain PAC10, stronger effect = lower value 0.0521 | locus YGR135W, strain pre9, stronger effect = lower value 0.0748 | locus YGR229C, strain SMI1, stronger effect = lower value 0.0589 | locus YGR252W, strain gcn5, stronger effect = lower value 0.158 | locus YHR013C, strain ard1, stronger effect = lower value 0.111 | locus YHR027C, strain rpn1, stronger effect = lower value 0.0681 | locus YHR030C, strain SLT2, stronger effect = lower value 0.0506 and 0.116 | locus YHR079C, strain IRE1 (second series), stronger effect = lower value 0.0598 | locus YHR079C, strain IRE1, stronger effect = lower value 0.119 | locus YHR094C, strain hxt1, stronger effect = lower value 0.0629 | locus YHR129C, strain ARP1, stronger effect = lower value 0.0524 | locus YHR142W, strain chs7, stronger effect = lower value 0.0684 | locus YHR200W, strain rpn10, stronger effect = lower value 0.066 | locus YIL066C, strain RNR3, stronger effect = lower value 0.0479 | locus YIL073C, strain SPO22, stronger effect = lower value 0.128 | locus YIL125W, strain kgd1, stronger effect = lower value 0.0656 | locus YIR030C, strain dcg1, stronger effect = lower value 0.0607 | locus YJL092W, strain hpr5, stronger effect = lower value 0.0625 | locus YJL095W, strain BCK1 (second series), stronger effect = lower value 0.0621 | locus YJL095W, strain BCK1, stronger effect = lower value 0.0584 and 0.118 | locus YJL115W, strain asf1, stronger effect = lower value 0.0757 | locus YJL129C, strain trk1, stronger effect = lower value 0.089 | locus YJL134W, strain LCB3, stronger effect = lower value 0.0493 | locus YJL154C, strain vps35, stronger effect = lower value 0.0617 | locus YJL164C, strain tpk1, stronger effect = lower value 0.062 | locus YJL166W, strain qcr8, stronger effect = lower value 0.0623 | locus YJL168C, strain set2, stronger effect = lower value 0.0626 | locus YJL187C, strain SWE1 (second series), stronger effect = lower value 0.0481 | locus YJL187C, strain SWE1, stronger effect = lower value 0.0669 | locus YJR043C, strain POL32, stronger effect = lower value 0.0614

— PubChem BioAssay AID1159580 (chemical genetic matrix, 2015)
